High-throughput results: PubChem BioAssay, National Center for Advancing Translational Sciences (NCATS)
Shown are actives, neighbours in structure and some others; about 2.3% of the full set was active somewhere.
Tau ThT inhib – tau fibrillization inhibition (ThT binding); P10636; Potency, µM (top dose mostly 57.4 µM), for inactives: at the top dose activity, negative = inhibition, hits mostly inhibitors; AID 1460; recombinant tau K18 P301L, heparin-induced fibrillization, ThT fluorescence; 270,000 tested, 2.1% active; further: potency means the concentration at half of the fitted maximal effect; nearly all actives have a fitted effect of over 55% in size
Target sequence (P10636 561-689 P618L limits assumed): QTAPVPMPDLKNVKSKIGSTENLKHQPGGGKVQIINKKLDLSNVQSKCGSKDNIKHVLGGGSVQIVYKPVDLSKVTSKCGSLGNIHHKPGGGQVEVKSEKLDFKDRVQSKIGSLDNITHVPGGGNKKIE
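K18 P301L tau (15 uM + 0.24 uM Alexa 594-tagged), heparin 20 uM, NaOAc pH 7, 6 h 37 C; ThT 30 uM, 1 h RT, ex 450/em 510 nm.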
Tau fluor counter – counter-screen for tau fibril formation inhibitors; Potency, µM (doses to about 57.7 µM), without a hit: at the top dose activity change, negative = decrease; 280,000 tested, 0.93% active; tau K18 P301L Alexa594 fluorescence, heparin fibrillization; further: potency means the concentration at half of the fitted maximal effect; nearly all actives have a fitted effect of over 55% in size
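Human tau K18 P301L (15 uM unlabeled, 0.24 uM Alexa 594-labeled) in 100 mM sodium acetate pH 7 with 20 uM heparin, 6 hr at 37 C. ThT 30 uM added, 1 hr ambient; Alexa 594 FP and total fluorescence read at 555/632 nm.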
Tau fibril FP – blocks human tau fibril formation measured by polarization | P10636 | K18 P301L tau heparin fibrillization, Alexa594 FP, 6 h | Potency, µM (doses to about 57.7 µM), without a hit: at the top dose activity, negative = inhibition, most hits filed as inhibitors | 280,000 tested, 0.39% active | AID 1468; further: potency means the concentration at half of the fitted maximal effect; nearly all actives have a fitted effect of over 55% in size
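Quantitative HTS format: compounds meet 15 uM recombinant K18 P301L tau and Alexa 594-tau tracer in 100 mM sodium acetate pH 7; 20 uM heparin triggers fibrillization at 37 C over 6 hr; FP gives the signal.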
FBPA coupling cs – counter-screen for Giardia aldolase inhibitors: coupling enzyme system; coupling enzyme system counterscreen, AmpLite Red fluorescence; activity change, negative = inhibition, % at 58.2 µM, hits read low; 290,000 tested, 0.67% active; in the data active means activity change below about -30%
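First, compound is pin-transferred into glyceraldehyde-3-phosphate coupling-enzyme reagent at 57.5 uM final and held 10 min at RT. Next, substrate, coupling system and AmpLite Red are added. After 20 min RT, fluorescence (525/598 nm) is read.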
USP1-UAF1 inh – blocks the human USP1/UAF1 deubiquitinase complex | AID 743255 | recombinant USP1/UAF1, Ub-Rhodamine cleavage fluorescence | 390,000 tested, 0.23% active | O94782 | Potency, µM (doses to about 57.1 µM), for inactives: top-dose activity change, negative = inhibition, hits mostly inhibitors; further: potency means the concentration at half of the fitted maximal effect; nearly all actives have a fitted effect of over 60% in size
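USP1/UAF1 complex at 1 nM was preincubated with compound for 15 min at room temperature, then Ub-Rho substrate (150nM final) was added. Fluorescence (480/540 nm) was read kinetically, 6 reads every 60 seconds.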
Numbers without * were called inactive; ? = inconclusive; nt = no result shown; [ ] = another dose, or the depositor's remark. Unless noted, the call rests on the fitted dose curve; in most records, active means well fitted curve in the direction sought with a large enough effect; inconclusive means small, poorly fitted or top-dose-only effect, or another doubt; inactive means no such curve, though single readings can be large; an effect the other way counts as inactive or inconclusive. On the % scale 0 is the no-effect control and ±100 the full control effect.

SMILES	Tau ThT inhib	Tau fluor counter	Tau fibril FP	FBPA coupling cs	USP1-UAF1 inh
Cc1ccc(/C=C2\SC(=S)N(c3cccnc3)C2=O)o1	15.8µM*	-18.2%	?	-24.9	-12.0%
CNC(=O)c1ccc(CSc2nc3cccnc3n2Cc2cccc(F)c2)cc1	-8.1%	-12.7%	2.4%	nt	-18.2%
CCCn1c(O)c(/C=C2\C=NN=C2c2ccccc2)sc1=S	-12.8%	?	17.8µM*	-1.2	-22.3%
O=C(/C=C/c1ccccc1Cl)Nc1cccc(S(=O)(=O)NC2=NCCCCC2)c1	0.7%	14.1µM*[quencher]	?	-3.5	-18.8%
Cn1c(C(C#N)C(=O)c2sc3ccccc3c2Cl)nc2ccccc21 (stereo not drawn)	-8.1%	-1.1%	?	-5.9	-10.6%
COc1ccc(NC(=O)CSC2=Nc3ccccc3C3=NC(Cc4ccccc4)C(=O)N23)cc1Cl (stereo not drawn)	8.0%	-26.2%	-9.1%	nt	-7.6%
CCN(CC)c1ccc(/C=C(\C#N)C(=O)c2ccc(Br)cc2)cc1	?	?	-9.3%	-0.2	25.1µM*
CCC1CN(C(=O)N2CCC(C(=O)N3CCN(c4ccc(F)cc4)CC3)CC2)c2ccccc2O1 (stereo not drawn)	9.6%	2.51µM*[quencher]	-1.8%	nt	-4.7%
Nc1ccc2oc(Cc3ccc(Cl)cc3)nc2c1	22.4µM*	?	?	nt	15.1%
CCCCCN1CC(=O)N2Cc3[nH]c4ccccc4c3C[C@H]2C1=O	nt	nt	nt	1.4	-16.8%
Cc1ccc(CNC(=O)c2ccc3c(c2)N(Cc2ccccc2F)C(=O)c2ccccc2S3(=O)=O)cc1	2.6%	-22.1%	?	nt	-13.4%
O=c1cc(-c2ccccc2)oc2cc(O)c(O)c(O)c12	25.1µM*	?	28.2µM*	-44.6*	-10.4%
CCOc1ccc(S(=O)(=O)Nc2ccc(-c3ccc(OC)nn3)cc2)cc1	?	?	-1.1%	nt	-13.9%
COc1ccc(NS(=O)(=O)c2cc(Br)cc3c2N(C(=O)C2CC2)CC3)cc1OC	-6.1%	-12.3%	-3.8%	nt	-20.0%
Cc1cc(C)c[n+](C2=C([O-])c3ccccc3C(=O)/C2=N\S(=O)(=O)c2cccs2)c1	2.0%	-3.4%	7.1%	-0.3	?
CCCC(=O)N1CCN(c2ccc(NC(=O)c3cc4ccccc4o3)cc2)CC1	?	-28.5%	6.8%	1.0	-12.5%
CCOC(=O)C1CCN(C(=O)c2cc(COc3ccc(OC)c4ccccc34)on2)CC1	nt	nt	nt	-37.2*	-16.5%
CCn1c2ccccc2c2cc(NC(=O)CSc3nnc(-c4cccc(OC)c4)n3N)ccc21	?	15.8µM*[quencher]	2.0%	0.1	-10.1%
COc1ccc(N2Cc3cccc(C(=O)Nc4ccc(F)cc4)c3C2=O)cc1	-4.6%	-22.7%	1.8%	nt	?
NNC(=O)c1cccc(S(=O)(=O)Nc2cccc(C(F)(F)F)c2)c1	nt	-28.8%	-0.3%	3.0	-12.0%
COc1ccc(NC(=O)Cn2c(=O)c3cccn3c3ccccc32)cc1	-9.3%	?	17.8µM*	nt	9.0%
COc1ccc(OC)c(-n2c(N)c(C(=O)NCC3CCCO3)c3nc4ccccc4nc32)c1 (stereo not drawn)	-9.5%	-16.4%	3.5%	-6.3	-15.2%
COc1cc(-c2nnc(-c3cc(OC)c(OC)c(OC)c3)o2)cc(OC)c1OC	1.0%	-0.4%	-3.3%	-0.9	-21.9%
O=C1OCc2cccc([N+](=O)[O-])c21	17.2%	8.3%	4.5%	-2.2	-3.6%
Cc1cc(N=Nc2ccc(C)c(N=Nc3cc(C)c(N)cc3N)c2)c(N)cc1N	3.98µM*	15.8µM*[quencher]	-4.3%	-21.3	-22.3%
SMILES	Tau ThT inhib	Tau fluor counter	Tau fibril FP	FBPA coupling cs	USP1-UAF1 inh
S=c1[nH]nc(-c2ccco2)n1/N=C/C(Cl)=C/c1ccccc1	14.1µM*	?	?	-2.0	?
COC(=O)CCC(=O)OC1(C)C(=O)C2=CN(C3CCCC3)C(c3ccc(OC)cc3)=CC2=C(Br)C1=O (stereo not drawn)	15.8µM*	-13.9%[11.6 µM]	?	-41.0*	25.1µM*
CN(C)c1ccc(N/C=C/C(=O)c2ccccc2)cc1	1.78µM*	?	-18.1%	-20.7	0.9%
Cc1ccccc1CSc1nnc2[nH]c(=O)cc(-c3ccccc3)n12	?	-3.9%	7.5%	nt	-5.9%
Cc1[nH]n(C(N)=S)c(=O)c1N=Nc1cccc(C(F)(F)F)c1	nt	nt	nt	6.4	-3.4%
[N-]=C=C1C(=O)NC(=O)C([n+]2ccc(-c3ccncc3)cc2)C1c1ccccc1C(F)(F)F (stereo not drawn)	nt	4.5%[0.0958 µM]	4.8%[0.0958 µM]	-64.7*	?
COc1ccccc1NC(=O)C1=C(C)Nc2nc(SCc3ccccc3Cl)nn2C1c1cccnc1 (stereo not drawn)	-4.9%	-8.7%	0.2%	nt	-22.1%
O=S(=O)(Nc1ccc(O)c(Sc2nc3ccccc3s2)c1)c1cc(Cl)ccc1Cl	?	10µM*[quencher]	?	nt	-16.0%
Cc1ccccc1NC(=O)CCc1c(C)nc2c(c1C)c(=O)n(C)c(=O)n2C	0.0%	-0.1%	10.4%	nt	-22.9%
O=C(/C=C/c1cn(CC(O)CN2CCCCCC2)c2ccccc12)c1ccc(Br)cc1 (stereo not drawn)	22.4µM*	?	-12.2%	nt	?
Nc1nc2ccc([N+](=O)[O-])c(N)c2s1	11.2µM*	?	?	-0.8	-2.2%
O=C(Nc1ccc(Cl)cc1)/C(=C/c1cccc(O)c1)c1nc2ccccc2s1	20µM*	?	?	1.5	1.2%
C(=N\NC1=Nc2cccc3cccc1c23)/c1ccccn1	2.82µM*	?	3.8%	-14.7	?
O=[N+]([O-])c1ccc(N2CCN(C(=S)NC3CCCCC3)CC2)cc1	10µM*	?	0.4%	nt	-1.6%
CC(=O)c1ccc(N2CCN(c3ncnc4c3c(-c3ccccc3)cn4-c3cccc(C)c3)CC2)cc1	-16.2%	-7.1%	0.8%	nt	-5.3%
O=C1NC(c2ccccc2O)Nc2ccccc21 (stereo not drawn)	nt	nt	nt	1.0	0.3%
COc1ccc(N=Nc2nc(-c3ccccc3)c(-c3ccccc3)[nH]2)cc1	3.98µM*	?	6.1%	1.1	?
Cc1ccc(F)c(NC(=O)/C(C#N)=C(\O)c2ccc(C(C)(C)C)cc2)c1	?	-20.4%	-7.1%	14.4	22.4µM*
CNc1ccc(Br)cc(C(=O)/C=C/c2cccc(Cl)c2Cl)c1=O	7.08µM*	?	?	-10.6	?
CC[C@H]1C(c2ccccc2)=NN(c2ccccc2)[C@@H]1CO	-18.9%[81.4 µM]	?	?	-0.1	nt
CCOC(=O)C1=C(C)OC(=CC=Cc2ccccc2)C1=O	nt	nt	nt	nt	-22.6%
CNc1nc2[nH]c(=O)c3c(c2s1)OC(N)=C(C#N)C3c1cccc(F)c1 (stereo not drawn)	1.5%	0.6%	-3.1%	-50.7*	-17.9%
CCc1ccc(C2=C(C)C(N3CCC(C(=O)NCc4ccc(C)o4)CC3)=NS2(=O)=O)cc1	-14.4%	1.6%	1.8%	nt	-19.5%
